# Compound activity (PubChem BioAssay)
# KCNQ2 enhance: KCNQ2 (rat) channel potentiation. 310,000 compounds, 0.54% hits. AID 2239. B-score at 10 µM. CHO-K1 KCNQ2, FluxOR thallium flux fluorescence; active compounds read high;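 active means fluorescence ratio B-score at least 3 SD of library B-scores, with initial fluorescence B-score within 3 of them, cut at about 5.3 in these data; same plate scores as AID 2156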;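 further: B-score of peak minus minimum over baseline fluorescence ratio after K+ and Tl+ stimulus; positive B-score means potentiation of KCNQ2 with more thallium influx and brighter signal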
# Target sequence (O88943 whole entry, looked up): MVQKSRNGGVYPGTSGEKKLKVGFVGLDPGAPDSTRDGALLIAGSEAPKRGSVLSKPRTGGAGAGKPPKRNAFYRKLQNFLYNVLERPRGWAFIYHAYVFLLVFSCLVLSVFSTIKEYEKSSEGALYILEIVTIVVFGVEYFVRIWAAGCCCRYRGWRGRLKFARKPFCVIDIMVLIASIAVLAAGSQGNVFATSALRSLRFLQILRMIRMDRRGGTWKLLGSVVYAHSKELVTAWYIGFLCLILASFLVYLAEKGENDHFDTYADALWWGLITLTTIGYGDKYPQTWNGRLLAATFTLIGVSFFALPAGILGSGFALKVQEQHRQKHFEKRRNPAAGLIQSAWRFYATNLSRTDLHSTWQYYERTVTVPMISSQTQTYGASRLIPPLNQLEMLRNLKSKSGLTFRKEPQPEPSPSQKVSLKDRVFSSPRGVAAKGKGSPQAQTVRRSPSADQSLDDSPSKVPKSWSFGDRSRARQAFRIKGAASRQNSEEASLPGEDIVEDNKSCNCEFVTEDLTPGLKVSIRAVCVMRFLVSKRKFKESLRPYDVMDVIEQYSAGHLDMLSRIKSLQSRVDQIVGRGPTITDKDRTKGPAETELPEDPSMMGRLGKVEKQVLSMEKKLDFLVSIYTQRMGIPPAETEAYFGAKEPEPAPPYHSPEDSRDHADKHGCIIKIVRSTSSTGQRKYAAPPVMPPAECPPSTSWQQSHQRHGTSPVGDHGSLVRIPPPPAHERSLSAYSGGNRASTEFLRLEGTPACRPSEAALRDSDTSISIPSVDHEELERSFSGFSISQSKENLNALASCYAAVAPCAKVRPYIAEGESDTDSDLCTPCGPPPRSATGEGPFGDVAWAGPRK
# KCNQ2 inh: KCNQ2 (rat) channel inhibition | O88943 | CHO-K1 KCNQ2, FluxOR thallium flux, 20 min; active compounds read low | B-score at 10 µM | 310,000 compounds, 1.1% hits | AID 2156;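 active means fluorescence ratio B-score at most minus 3 library SDs, with starting brightness B-score within 2 library SDs, cut at about -5.5 in these data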
# Kir21 confirm: confirmation of mouse Kir2.1 potassium channel inhibitors; shares compounds with KCNQ2 enhance; Kir2.1-expressing cells, FluxOR thallium flux fluorescence; active compounds read low; Tl flux remaining, % of negative control (active compounds read low), % at 10 µM; 2,300 compounds, 41% hits;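 active means Primary-screen hit whose thallium flux fell at least 3 control SD below untreated wells in both duplicates, with normal baseline fluorescence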;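 further: 0% = blank wells without stimulus and 100% = stimulated no-compound controls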
# HEK293 Tl flux: alters thallium flux in parental HEK293 cells, Kir2.1 counter-screen | shares compounds with KCNQ2 enhance | FluxOR thallium flux fluorescence; 0% = unstimulated blank wells | FluxOR signal as % of negative control (100 = no effect), % at 10 µM | 2,300 compounds, 19% hits;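 active means dye signal at least 3 control SD above or below untreated wells in both duplicates, raw fluorescence within 3, either direction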;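 further: percent is based on the flux ratio of peak minus minimum fluorescence over baseline F0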
# CHO-K1 Tl ctr: alters thallium flux in parental CHO-K1 cells, KCNQ2 counter-screen | shares compounds with KCNQ2 enhance | FluxOR thallium flux fluorescence; zero = vehicle mean+3SD, 100% = vehicle-minus-blank window | activity increase over 3SD of controls, % at 10 µM | 1,200 compounds, 43% hits | AID 2282;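 active means signal rise of at least 3 SD above the untreated control mean, in both duplicate wells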;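 further: counter screen of KCNQ2 potentiator hits so any rise reflects channel-independent effects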
# KCNQ1 pot spec: selectivity of KCNQ2 potentiators: effect on human KCNQ1; CHO KCNQ1 stable, FluxOR thallium flux fluorescence; beyond 3SD, as % of vehicle-control signal; shares compounds with KCNQ2 enhance; activation over 3SD threshold, % at 10 µM; 1,200 compounds, 28% hits;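 active means fluorescence ratio rise of at least 3 SD of vehicle wells above their mean, in both replicate wells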;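 further: 0% = vehicle mean plus 3 SD and 100% = vehicle minus unstimulated blank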
# KCNQ2 pot confirm: rat KCNQ2 channel potentiator confirmation. potentiation, less the hit threshold, % at 10 µM. CHO-KCNQ2 cells, FluxOR thallium flux fluorescence. shares compounds with KCNQ2 enhance. AID 2287. 1,200 compounds, 68% hits;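 active means fluorescence ratio rising 3 SD or more over the vehicle control mean in both replicates, plus primary screen hit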;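 further: peak minus minimum thallium fluorescence divided by baseline after K/Tl stimulus; 0% = vehicle mean plus 3 SD and 100% = vehicle minus unstimulated blank difference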
# Kir21 spec: mouse Kir2.1 off-target activity of KCNQ2 potentiators; shares compounds with KCNQ2 enhance; HEK293 Kir2.1, FluxOR thallium flux fluorescence; AID 2345; activity over 3SD threshold, % at 10 µM; 1,200 compounds, 2% hits;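 active means fluorescence ratio rise of at least 3 SD above the vehicle-control mean, seen in both replicates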;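 further: 0% = vehicle mean plus 3 SD and 100% = vehicle minus no-stimulus blank window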
# KCNQ2 W236L MoA: rat KCNQ2 W236L mutant potentiation by KCNQ2 potentiators. shares compounds with KCNQ2 enhance. CHO KCNQ2-W236L, automated patch clamp current. current increase over 3SD of negative controls (%), active compounds read high, % at 25 µM. 940 compounds, 10% hits. AID 2558;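 active means current increase at least 3 SD of the untreated controls above them in both duplicate recordings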
# Active calls of the source: *; i = inactive; · = not tested or not shown. In the library only some 1.6% were active in any assay of this set; here they are far more common.
SMILES,KCNQ2 enhance,KCNQ2 inh,Kir21 confirm,HEK293 Tl flux,others
Cc1cc(C)c(-n2c(SCC(=O)N3CCOCC3)n[nH]c2=O)c(C)c1,1.1,i,·,·,
CCCCN(Cc1ccco1)S(=O)(=O)c1csc(C(N)=O)c1,·,i,48%*,i,
CCOC(=O)c1c(NC(=O)OC)sc2c1CCC2,0.81,i,·,·,
C=CCN(c1ccccc1)S(=O)(=O)c1cccc(C(=O)OCC(=O)NCCOC)c1,1.3,i,·,·,
O=C(NC(=S)Nc1cccc(NC(=O)c2ccc(Cl)cc2Cl)c1)c1cccs1,·,i,·,·,
COc1ccc(CN(C)CC(O)COC(c2ccc(OC)cc2)c2ccc(OC)cc2)cc1 (centres undefined),·,i,50%*,i,
COc1ccc(-n2nc(C(=O)NCC(=O)NCc3ccc(F)cc3)c3ccccc3c2=O)cc1OC,·,i,·,·,
Cc1ccoc1C(=O)Nc1ccc2ccccc2c1,19*,i,i,i,CHO-K1 Tl ctr=49*;KCNQ1 pot spec=-17;KCNQ2 pot confirm=75*;Kir21 spec=-18;KCNQ2 W236L MoA=i
CC(C)[C@H](NC(=O)N1CC(=O)Nc2ccccc21)C(=O)N[C@@H](C(=O)O)c1ccccc1,0.64,i,·,·,
CN(Cc1ccc(F)cc1)C(=O)c1sccc1-c1ccccc1,·,i,64%*,i,
CC(OC(=O)CCC1CCCCC1)C(=O)Nc1ccc(S(N)(=O)=O)cc1 (centres undefined),0.82,i,·,·,
CCc1cc2c(CN(C)Cc3ccccc3F)cc(=O)oc2cc1O,·,i,i,i,
Cn1cc(S(=O)(=O)N2CCCC2)cc1C(=O)N1CCN(c2ccccc2)CC1,1.6,i,·,·,
Cc1c(C(=O)N(C)Cc2ccccc2)oc2c(Cl)cccc12,·,i,·,·,
Cc1ccccc1OCc1nc(C#N)c(N2CCCC2)o1,·,i,·,·,
CC1=NN(C(N)=S)C(=O)C1N=Nc1cccc(Cl)c1C (centres undefined),40*,i,i,i,CHO-K1 Tl ctr=-6;KCNQ1 pot spec=-16;KCNQ2 pot confirm=110*;Kir21 spec=-36;KCNQ2 W236L MoA=i
CCOc1ccc(Oc2ccccc2NC(=O)CN2C(=O)NC3(CCCC3)C2=O)cc1,5.9*,i,i,i,CHO-K1 Tl ctr=-7;KCNQ1 pot spec=-18;KCNQ2 pot confirm=26*;Kir21 spec=-39;KCNQ2 W236L MoA=i
CCC(C)c1ccccc1OCCCCN1CCCC1 (centres undefined),1.3,i,·,·,
O=C(c1cc(-c2ccccc2)nc2ccccc12)N1CCOCC1,·,i,·,·,
Cc1ccccc1N1CCN(C2CCCN(C(=O)CCc3c(C)noc3C)C2)CC1 (centres undefined),·,i,·,·,
CC1C/C(=N/Nc2nc3ccccc3[nH]2)CC(C)(C)C1 (centres undefined),1.1,i,·,·,
COc1cc(CNCCc2ccccc2)cc(Br)c1OCC(=O)Nc1ccccc1C,-7.1,-7.1*,55%*,i,
O=C(CCN1CCCCC1)c1ccc2c(c1)OCCO2,·,i,·,·,
O=C(Nc1ccc(OC(F)(F)F)cc1)c1cnccn1,0.1,i,·,·,
CCn1cc(/C=C(\NC(=O)c2ccccc2F)C(=O)NCCN2CCOCC2)c2ccccc21,·,i,·,·,
SMILES,KCNQ2 enhance,KCNQ2 inh,Kir21 confirm,HEK293 Tl flux,others
CC(=O)Nc1cccc(NC(=O)CCCC2CCCCC2)c1,1.9,i,·,·,
CCC(=O)N1CCN(c2cc(N3CCCC3)c(F)cc2[N+](=O)[O-])CC1,0.05,i,·,·,
COc1ccc(/C=C2\C(=O)ON=C2c2ccccc2)cc1,·,i,·,·,
O=C(CN1C(=O)NC2(CCCc3ccccc32)C1=O)c1ccc(Br)cc1 (centres undefined),·,i,·,·,
CC(OC(=O)c1ccccc1Oc1ccccc1)C(=O)NC1CC1 (centres undefined),·,i,·,·,
CCOC(=O)c1c(C)[nH]c(C(=O)COC(=O)/C=C/c2ccc(OCC#N)c(OC)c2)c1C,1.1,i,·,·,
CN(C(=O)CSc1ncnc2scc(-c3ccccc3)c12)C1CCS(=O)(=O)C1 (centres undefined),0.37,i,·,·,
Cc1ccc(-c2cc(-c3n[nH]c(=S)o3)c3ccccc3n2)cc1,14*,i,i,486%*,CHO-K1 Tl ctr=47*;KCNQ1 pot spec=-12;KCNQ2 pot confirm=168*;Kir21 spec=-6;KCNQ2 W236L MoA=i
O=C(CSc1ccccc1)NCc1ccccc1,·,i,·,·,
O=[N+]([O-])c1c(Nc2ccccc2O)ccc2nonc12,1.3,i,·,·,
COc1ccc(N2CCN(C(=O)c3cc(=O)c4cc(C)c(C)cc4o3)CC2)cc1,·,i,·,·,
O=CC1=C(c2ccccc2)Oc2ccccc2O1,·,i,52%*,i,
CN(C)C(=O)c1ccccc1Sc1cc(Cl)ccc1Cl,·,i,47%*,i,
O=C(Nc1ncc([N+](=O)[O-])s1)c1cccc([N+](=O)[O-])c1,1.9,i,·,·,
Cc1ccc(C)c(Cn2c3ccccc3c3cnn(CC(=O)NCc4ccccn4)c(=O)c32)c1,1.2,i,·,·,
CCn1cc(CCC(=O)NC2CCCC2)c2ccccc21,1.7,i,·,·,
Cc1ccc(C)c(NC(=S)NNC(=O)c2csc3c2CCC(C)C3)c1 (centres undefined),6.6*,i,i,171%*,CHO-K1 Tl ctr=-19;KCNQ1 pot spec=-33;KCNQ2 pot confirm=-4;Kir21 spec=-40;KCNQ2 W236L MoA=i
CN(Cc1c(C(=O)N(C)Cc2ccccc2)nc2ccccn12)CC1Cc2ccccc2O1 (centres undefined),·,i,·,·,
COc1ccc(CNC(C)CCc2ccccc2)cc1 (centres undefined),3.1,i,40%*,i,
Cc1ccc(S(=O)(=O)N(C)c2c(C)ccc(S(=O)(=O)N3CCN(C)CC3)c2C)cc1,·,i,·,·,
CNC(=O)CSc1nnc(-c2ccccc2F)n1CCc1ccccc1,1,i,·,·,
CCn1cc(CNC(=S)Nc2cccc3ccccc23)cn1,·,i,·,·,
COc1cc(CNc2ccc3[nH]c(=O)[nH]c3c2)cc(Br)c1OCc1ccc(F)cc1,0.06,i,·,·,
Cc1ccccc1C(=O)c1cccn1CC(=O)NCCCN1CCc2ccccc2C1,0.76,i,·,·,
CCN(CC)CCNCc1cc(Br)ccc1OCC(=O)NCc1ccccc1,·,i,·,·,
CN1CCN(CCCCOc2ccc(Br)cc2)CC1,·,i,·,·,
